What all share (assay): DAPPL (digital affinity profiling via proximity ligation, sequencing); 10 mM Tris-HCl pH 7.5, 50 mM NaCl, 1 mM DTT, 4% glycerol, room temperature, 30 min; GST-TFs on glutathione beads, 16-mer random dsDNA library, 0.1% formaldehyde crosslink after washing; high values mean tight binding
One test concerns the target T1, FEV (Homo sapiens, UniProt Q99581 1-238).
T1 sequence: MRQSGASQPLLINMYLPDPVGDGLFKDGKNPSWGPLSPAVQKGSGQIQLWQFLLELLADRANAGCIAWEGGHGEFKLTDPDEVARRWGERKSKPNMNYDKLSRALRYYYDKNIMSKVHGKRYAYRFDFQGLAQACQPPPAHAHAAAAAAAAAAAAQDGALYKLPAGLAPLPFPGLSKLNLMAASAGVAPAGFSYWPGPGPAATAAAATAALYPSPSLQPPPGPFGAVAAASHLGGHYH
As to conditions: protein: recombinant; tags: N-terminal GST; dsDNA, one strand shown. A digest of the protocol: (§1)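 Pools of DNA-barcoded human transcription factors, expressed in yeast as GST fusions on glutathione beads and combined with a tag-only sample, were incubated with 200 nmole of a 16-mer random double-stranded DNA library. Incubation took 30 min at room temperature in Tris/NaCl/DTT/glycerol buffer and was followed by washing, 0.1% formaldehyde crosslinking, proximity ligation (BsaI/T4 ligase, 1 h, 37 °C), PCR amplification and sequencing on an Illumina NextSeq500. Binding signal is the ratio of a hexamer's read frequency for a factor to its frequency for the tag-only sample.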

The target of a further test is ETV5 (Homo sapiens, UniProt P41161 1-510). As to conditions: protein: recombinant; tags: N-terminal GST; dsDNA, one strand shown. The method, boiled down:
as §1

The next test addresses HSF1 (Homo sapiens, UniProt Q00613 1-529). As to conditions: protein: recombinant; tags: N-terminal GST; chain copies: 3; dsDNA, one strand shown. A digest of the protocol: as §1
Another test concerns the target T2, SPIC (Homo sapiens, UniProt Q8N5J4 1-248).
T2 sequence: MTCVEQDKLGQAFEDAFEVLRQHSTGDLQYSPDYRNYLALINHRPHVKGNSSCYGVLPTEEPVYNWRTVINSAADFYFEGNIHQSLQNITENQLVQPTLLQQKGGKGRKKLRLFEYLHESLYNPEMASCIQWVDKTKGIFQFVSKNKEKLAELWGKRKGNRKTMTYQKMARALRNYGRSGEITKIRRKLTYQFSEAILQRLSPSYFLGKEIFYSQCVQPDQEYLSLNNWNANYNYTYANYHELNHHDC
As to conditions: protein: recombinant; tags: N-terminal GST; dsDNA, one strand shown. The method, boiled down: as §1

For the next test, the target named is ELF4 (Homo sapiens, UniProt Q99607 1-663). As to conditions: protein: recombinant; tags: N-terminal GST; dsDNA, one strand shown. A digest of the protocol:
as §1

For another test, the target named is T3, ELK4 (Homo sapiens, UniProt P28324-2 1-405).
T3 sequence: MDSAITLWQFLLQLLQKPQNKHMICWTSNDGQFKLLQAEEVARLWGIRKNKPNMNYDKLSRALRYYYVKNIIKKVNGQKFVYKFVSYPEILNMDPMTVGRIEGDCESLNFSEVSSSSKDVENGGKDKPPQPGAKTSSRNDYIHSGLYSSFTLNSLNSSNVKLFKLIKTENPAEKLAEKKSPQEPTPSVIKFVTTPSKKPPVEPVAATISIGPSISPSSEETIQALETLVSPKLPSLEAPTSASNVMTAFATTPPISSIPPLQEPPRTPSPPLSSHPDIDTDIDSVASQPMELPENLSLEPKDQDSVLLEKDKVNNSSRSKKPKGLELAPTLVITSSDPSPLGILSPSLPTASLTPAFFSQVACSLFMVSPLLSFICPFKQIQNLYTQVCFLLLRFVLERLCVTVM
As to conditions: protein: recombinant; tags: N-terminal GST; dsDNA, one strand shown. The method, boiled down:
as §1

In the next test the target is T4, ETV2 (Homo sapiens, UniProt O00321 1-342).
T4 sequence: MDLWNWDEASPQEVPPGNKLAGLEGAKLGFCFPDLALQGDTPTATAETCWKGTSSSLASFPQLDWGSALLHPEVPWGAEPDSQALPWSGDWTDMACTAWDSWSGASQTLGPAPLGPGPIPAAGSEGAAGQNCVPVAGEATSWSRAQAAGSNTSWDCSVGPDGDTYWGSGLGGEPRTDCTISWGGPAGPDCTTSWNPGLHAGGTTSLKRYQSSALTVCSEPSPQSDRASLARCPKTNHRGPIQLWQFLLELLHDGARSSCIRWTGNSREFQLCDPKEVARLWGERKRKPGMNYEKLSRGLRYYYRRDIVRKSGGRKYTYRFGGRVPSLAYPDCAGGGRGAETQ
As to conditions: protein: recombinant; tags: N-terminal GST; dsDNA, one strand shown. A digest of the protocol: as §1

Another test has as its target T5, ELF3 (Homo sapiens, UniProt P78545 1-371).
T5 sequence: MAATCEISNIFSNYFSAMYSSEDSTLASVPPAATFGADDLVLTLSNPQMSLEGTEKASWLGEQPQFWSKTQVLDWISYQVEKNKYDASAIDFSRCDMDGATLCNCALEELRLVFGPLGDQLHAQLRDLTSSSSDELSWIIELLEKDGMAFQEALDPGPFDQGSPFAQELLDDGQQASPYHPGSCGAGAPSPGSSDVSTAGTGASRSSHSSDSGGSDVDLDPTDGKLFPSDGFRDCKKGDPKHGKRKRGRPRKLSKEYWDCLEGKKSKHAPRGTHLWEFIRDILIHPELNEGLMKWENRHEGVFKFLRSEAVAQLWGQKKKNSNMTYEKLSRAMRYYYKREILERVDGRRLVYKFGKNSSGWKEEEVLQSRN
As to conditions: protein: recombinant; tags: N-terminal GST; dsDNA, one strand shown. A digest of the protocol:
as §1

The next test deals with CRX (Homo sapiens, UniProt O43186 1-299). As to conditions: protein: recombinant; tags: N-terminal GST; dsDNA, one strand shown. The method, boiled down: as §1
CRX, sequence (O43186 whole entry): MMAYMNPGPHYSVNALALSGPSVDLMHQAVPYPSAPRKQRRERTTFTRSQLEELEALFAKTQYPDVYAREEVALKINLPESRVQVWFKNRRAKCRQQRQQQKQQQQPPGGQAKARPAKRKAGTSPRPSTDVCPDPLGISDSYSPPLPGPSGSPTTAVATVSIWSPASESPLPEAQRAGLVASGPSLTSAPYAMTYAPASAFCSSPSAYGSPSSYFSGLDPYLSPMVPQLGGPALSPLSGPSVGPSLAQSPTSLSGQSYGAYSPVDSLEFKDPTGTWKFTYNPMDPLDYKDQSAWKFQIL
Another test deals with ETV1 (Homo sapiens, UniProt P50549 1-477). As to conditions: protein: recombinant; tags: N-terminal GST; dsDNA, one strand shown. The method, boiled down: as §1
ETV1, sequence (P50549 whole entry): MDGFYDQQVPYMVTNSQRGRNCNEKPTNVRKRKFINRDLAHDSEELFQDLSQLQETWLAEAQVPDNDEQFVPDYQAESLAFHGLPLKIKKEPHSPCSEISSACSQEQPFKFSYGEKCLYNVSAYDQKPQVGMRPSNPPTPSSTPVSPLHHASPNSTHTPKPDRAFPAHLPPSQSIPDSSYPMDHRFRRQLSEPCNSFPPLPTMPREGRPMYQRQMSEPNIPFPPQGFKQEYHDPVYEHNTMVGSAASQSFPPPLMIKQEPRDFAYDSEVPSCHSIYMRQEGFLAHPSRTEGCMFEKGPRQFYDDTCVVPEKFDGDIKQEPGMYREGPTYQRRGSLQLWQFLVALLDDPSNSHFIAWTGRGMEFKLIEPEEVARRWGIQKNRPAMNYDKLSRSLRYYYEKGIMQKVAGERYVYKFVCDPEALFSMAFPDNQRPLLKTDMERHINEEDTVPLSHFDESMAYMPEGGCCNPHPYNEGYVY
A further test deals with T6, ERF (Homo sapiens, UniProt P50548 1-548).
T6 sequence: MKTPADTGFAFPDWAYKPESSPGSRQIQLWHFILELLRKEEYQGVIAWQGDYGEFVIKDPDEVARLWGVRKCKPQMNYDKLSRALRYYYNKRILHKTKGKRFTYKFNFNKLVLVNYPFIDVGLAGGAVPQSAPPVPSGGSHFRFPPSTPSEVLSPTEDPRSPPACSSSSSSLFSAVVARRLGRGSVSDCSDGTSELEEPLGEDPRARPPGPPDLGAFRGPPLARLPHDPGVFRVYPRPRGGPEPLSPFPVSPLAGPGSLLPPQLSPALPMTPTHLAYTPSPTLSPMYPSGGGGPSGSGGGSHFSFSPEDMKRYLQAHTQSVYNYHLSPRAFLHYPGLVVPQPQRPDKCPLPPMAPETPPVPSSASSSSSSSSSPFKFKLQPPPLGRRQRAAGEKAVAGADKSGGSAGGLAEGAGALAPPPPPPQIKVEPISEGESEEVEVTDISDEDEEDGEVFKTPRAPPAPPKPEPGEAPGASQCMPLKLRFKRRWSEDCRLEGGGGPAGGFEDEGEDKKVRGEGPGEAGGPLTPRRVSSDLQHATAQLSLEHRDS
As to conditions: protein: recombinant; tags: N-terminal GST; dsDNA, one strand shown. A digest of the protocol: as §1

Another test addresses T7, ETV3L (Homo sapiens, UniProt Q6ZN32 1-361).
T7 sequence: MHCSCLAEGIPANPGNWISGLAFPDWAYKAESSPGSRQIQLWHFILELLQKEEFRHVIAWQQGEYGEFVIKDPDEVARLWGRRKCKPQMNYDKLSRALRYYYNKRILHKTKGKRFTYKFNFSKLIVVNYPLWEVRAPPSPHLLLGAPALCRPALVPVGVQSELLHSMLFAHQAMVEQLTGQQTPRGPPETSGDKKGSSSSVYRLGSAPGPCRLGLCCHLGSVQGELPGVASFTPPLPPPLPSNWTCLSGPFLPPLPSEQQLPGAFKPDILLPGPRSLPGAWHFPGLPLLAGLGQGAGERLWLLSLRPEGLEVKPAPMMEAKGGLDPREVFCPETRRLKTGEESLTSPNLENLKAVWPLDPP
As to conditions: protein: recombinant; tags: N-terminal GST; dsDNA, one strand shown. A digest of the protocol: as §1

The target in the next test is T8, ETS2 (Homo sapiens, UniProt P15036 1-469).
T8 sequence: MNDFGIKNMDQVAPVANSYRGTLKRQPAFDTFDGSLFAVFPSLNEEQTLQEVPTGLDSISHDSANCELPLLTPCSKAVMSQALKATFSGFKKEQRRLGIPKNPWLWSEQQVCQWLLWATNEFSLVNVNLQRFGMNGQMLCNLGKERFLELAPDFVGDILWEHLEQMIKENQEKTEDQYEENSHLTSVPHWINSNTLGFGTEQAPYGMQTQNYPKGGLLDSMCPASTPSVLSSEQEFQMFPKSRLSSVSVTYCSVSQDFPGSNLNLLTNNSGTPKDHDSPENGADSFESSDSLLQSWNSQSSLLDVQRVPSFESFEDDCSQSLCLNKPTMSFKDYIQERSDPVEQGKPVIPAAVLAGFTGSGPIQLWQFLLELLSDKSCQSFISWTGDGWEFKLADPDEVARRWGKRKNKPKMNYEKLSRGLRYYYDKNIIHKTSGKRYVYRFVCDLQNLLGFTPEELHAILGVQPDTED
As to conditions: protein: recombinant; tags: N-terminal GST; dsDNA, one strand shown. A digest of the protocol: as §1

The target in another test is T9, SPDEF (Homo sapiens, UniProt O95238 1-335).
T9 sequence: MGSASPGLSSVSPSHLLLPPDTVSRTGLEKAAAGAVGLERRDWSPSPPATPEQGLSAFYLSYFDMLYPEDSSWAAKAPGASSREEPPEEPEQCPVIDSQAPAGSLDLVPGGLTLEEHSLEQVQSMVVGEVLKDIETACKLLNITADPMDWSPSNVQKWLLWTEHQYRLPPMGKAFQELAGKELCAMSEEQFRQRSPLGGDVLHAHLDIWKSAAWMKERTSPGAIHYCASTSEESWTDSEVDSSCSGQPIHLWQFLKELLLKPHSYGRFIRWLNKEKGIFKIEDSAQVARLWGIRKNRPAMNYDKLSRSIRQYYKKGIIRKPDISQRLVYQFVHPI
As to conditions: protein: recombinant; tags: N-terminal GST; dsDNA, one strand shown. A digest of the protocol:
as §1

For the next test, the target named is T10, ETV7 (Homo sapiens, UniProt Q9Y603 1-341).
T10 sequence: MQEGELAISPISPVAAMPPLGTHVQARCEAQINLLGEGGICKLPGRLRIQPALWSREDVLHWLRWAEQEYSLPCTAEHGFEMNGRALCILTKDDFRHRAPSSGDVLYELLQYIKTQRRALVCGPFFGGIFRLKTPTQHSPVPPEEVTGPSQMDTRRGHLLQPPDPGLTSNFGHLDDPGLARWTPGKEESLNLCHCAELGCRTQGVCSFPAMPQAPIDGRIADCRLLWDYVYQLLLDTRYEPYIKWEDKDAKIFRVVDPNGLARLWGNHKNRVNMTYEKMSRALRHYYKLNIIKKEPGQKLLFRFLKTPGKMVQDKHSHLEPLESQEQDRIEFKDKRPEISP
As to conditions: protein: recombinant; tags: N-terminal GST; dsDNA, one strand shown. The method, boiled down: as §1

The target of a further test is T11, ELF5 (Homo sapiens, UniProt Q9UKW6-2 1-255).
T11 sequence: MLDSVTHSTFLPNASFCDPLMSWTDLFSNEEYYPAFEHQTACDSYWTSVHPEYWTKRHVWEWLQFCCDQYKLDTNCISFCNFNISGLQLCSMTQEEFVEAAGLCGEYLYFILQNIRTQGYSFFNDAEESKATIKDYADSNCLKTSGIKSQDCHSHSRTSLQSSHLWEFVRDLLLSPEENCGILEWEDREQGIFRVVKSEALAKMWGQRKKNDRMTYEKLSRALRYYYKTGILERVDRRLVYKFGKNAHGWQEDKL
As to conditions: protein: recombinant; tags: N-terminal GST; dsDNA, one strand shown. The method, boiled down: as §1

Another test deals with T12, ETV3 (Homo sapiens, UniProt P41162-2 1-143).
T12 sequence: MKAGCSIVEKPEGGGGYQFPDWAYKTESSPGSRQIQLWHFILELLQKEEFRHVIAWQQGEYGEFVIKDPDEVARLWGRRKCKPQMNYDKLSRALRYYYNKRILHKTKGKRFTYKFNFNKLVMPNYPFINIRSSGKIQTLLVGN
As to conditions: protein: recombinant; tags: N-terminal GST; dsDNA, one strand shown. The method, boiled down: as §1

The next test has as its target ETV6 (Homo sapiens, UniProt P41212 1-452). As to conditions: protein: recombinant; tags: N-terminal GST; dsDNA, one strand shown. The method, boiled down:
as §1

ETV5, sequence (P41161 whole entry): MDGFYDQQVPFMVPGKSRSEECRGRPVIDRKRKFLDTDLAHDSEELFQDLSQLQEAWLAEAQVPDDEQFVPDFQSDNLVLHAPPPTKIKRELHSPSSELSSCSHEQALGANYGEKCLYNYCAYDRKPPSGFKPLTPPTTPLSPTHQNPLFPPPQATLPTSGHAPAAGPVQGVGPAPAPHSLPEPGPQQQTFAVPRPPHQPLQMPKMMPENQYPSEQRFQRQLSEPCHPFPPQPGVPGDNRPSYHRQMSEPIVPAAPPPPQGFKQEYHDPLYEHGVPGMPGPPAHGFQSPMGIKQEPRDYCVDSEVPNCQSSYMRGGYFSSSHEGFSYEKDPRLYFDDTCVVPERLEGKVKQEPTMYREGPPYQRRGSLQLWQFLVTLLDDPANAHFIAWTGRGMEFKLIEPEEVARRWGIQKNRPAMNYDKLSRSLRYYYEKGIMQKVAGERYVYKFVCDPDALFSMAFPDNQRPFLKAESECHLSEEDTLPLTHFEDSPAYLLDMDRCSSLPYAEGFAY
ELF4, sequence (Q99607 whole entry): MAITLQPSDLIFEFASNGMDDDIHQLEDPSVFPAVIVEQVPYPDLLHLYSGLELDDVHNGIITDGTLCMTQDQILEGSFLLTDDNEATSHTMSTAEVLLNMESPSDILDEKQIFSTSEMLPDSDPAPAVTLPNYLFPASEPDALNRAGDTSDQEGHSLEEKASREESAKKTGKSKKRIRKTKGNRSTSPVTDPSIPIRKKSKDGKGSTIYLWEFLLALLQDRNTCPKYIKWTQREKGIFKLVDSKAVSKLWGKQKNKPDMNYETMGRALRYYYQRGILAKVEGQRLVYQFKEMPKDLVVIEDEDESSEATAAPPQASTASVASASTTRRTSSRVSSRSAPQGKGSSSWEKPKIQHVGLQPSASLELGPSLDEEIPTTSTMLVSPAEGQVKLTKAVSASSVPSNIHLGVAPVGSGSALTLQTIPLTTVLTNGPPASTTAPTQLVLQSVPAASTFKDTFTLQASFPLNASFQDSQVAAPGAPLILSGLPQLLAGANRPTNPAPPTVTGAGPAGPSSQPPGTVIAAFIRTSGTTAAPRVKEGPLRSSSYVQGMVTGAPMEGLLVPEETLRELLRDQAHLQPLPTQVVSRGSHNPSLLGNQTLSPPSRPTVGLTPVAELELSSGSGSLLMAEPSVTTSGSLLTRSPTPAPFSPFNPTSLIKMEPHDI
HSF1, sequence (Q00613 whole entry): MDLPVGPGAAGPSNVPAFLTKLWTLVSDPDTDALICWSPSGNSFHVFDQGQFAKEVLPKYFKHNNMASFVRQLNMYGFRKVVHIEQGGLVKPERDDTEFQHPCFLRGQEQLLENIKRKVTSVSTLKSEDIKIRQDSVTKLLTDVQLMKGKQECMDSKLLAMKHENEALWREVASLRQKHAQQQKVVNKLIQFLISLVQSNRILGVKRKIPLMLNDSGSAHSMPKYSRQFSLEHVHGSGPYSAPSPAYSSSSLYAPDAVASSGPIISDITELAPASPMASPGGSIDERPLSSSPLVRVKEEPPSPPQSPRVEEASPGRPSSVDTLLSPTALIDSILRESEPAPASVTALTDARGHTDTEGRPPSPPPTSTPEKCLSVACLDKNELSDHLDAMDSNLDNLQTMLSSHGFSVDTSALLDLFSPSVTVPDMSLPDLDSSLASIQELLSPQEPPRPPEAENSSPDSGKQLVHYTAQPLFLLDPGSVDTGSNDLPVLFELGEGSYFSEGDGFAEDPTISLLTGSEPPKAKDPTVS
ETV6, sequence (P41212 whole entry): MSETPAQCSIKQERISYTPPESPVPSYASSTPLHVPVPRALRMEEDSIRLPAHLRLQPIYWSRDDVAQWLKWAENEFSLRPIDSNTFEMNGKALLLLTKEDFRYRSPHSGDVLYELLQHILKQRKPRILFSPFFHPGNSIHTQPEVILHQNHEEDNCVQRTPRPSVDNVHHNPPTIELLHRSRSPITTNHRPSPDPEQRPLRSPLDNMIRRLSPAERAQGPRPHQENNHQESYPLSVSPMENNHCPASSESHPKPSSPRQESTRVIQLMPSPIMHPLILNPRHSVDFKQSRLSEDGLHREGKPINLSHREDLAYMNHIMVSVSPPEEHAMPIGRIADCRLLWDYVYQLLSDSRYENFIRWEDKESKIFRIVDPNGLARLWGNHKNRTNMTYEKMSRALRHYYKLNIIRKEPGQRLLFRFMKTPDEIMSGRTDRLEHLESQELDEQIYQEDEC

On to GCTAGC, for which the binding signal is 1.31 fold enrichment (6-mer frequency, TF over GST control) in the test with FEV; 1.24 fold enrichment (6-mer frequency, TF over GST control) in the test with ETV5; 1.19 fold enrichment (6-mer frequency, TF over GST control) with HSF1; 1.28 fold enrichment (6-mer frequency, TF over GST control) with SPIC; 1.3 fold enrichment (6-mer frequency, TF over GST control) with ELF4; 1.23 fold enrichment (6-mer frequency, TF over GST control) with ELK4. The binding signal in the test with ETV2 was 1.39 fold enrichment (6-mer frequency, TF over GST control); with ELF3, 1.2 fold enrichment (6-mer frequency, TF over GST control); in the test with CRX it was 1.05 fold enrichment (6-mer frequency, TF over GST control); with ETV1, 1.24 fold enrichment (6-mer frequency, TF over GST control); in the test with ERF it was 1.2 fold enrichment (6-mer frequency, TF over GST control); in the test with ETV3L it was 1.35 fold enrichment (6-mer frequency, TF over GST control). Further, the binding signal with ETS2 is 1.2 fold enrichment (6-mer frequency, TF over GST control); in the test with SPDEF, 1.13 fold enrichment (6-mer frequency, TF over GST control); with ETV7, 1.24 fold enrichment (6-mer frequency, TF over GST control); in the test with ELF5 it was 1.15 fold enrichment (6-mer frequency, TF over GST control); with ETV3 it was 1.16 fold enrichment (6-mer frequency, TF over GST control); with ETV6, 1.09 fold enrichment (6-mer frequency, TF over GST control).

Values taken from publication PMC7862700, “An all-to-all approach to the identification of sequence-specific readers for epigenetic DNA modifications on cytosine”.
